From PubChem BioAssay
PLK1 PBD inh – Plk1 (human) PBD binding inhibition; P53350; Plk1 PBD phosphopeptide binding, fluorescence polarization; inhibition, %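 (tested at about 20 µM)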; 0.13% of 97,000 active; AID 693; in the data active means inhibition above about 34%, passing the limit was not always enough
PLK1 inh – inhibitors of human PLK1 kinase; 0.53% of 97,000 active; inhibition, % at 10 µM; P53350; recombinant PLK1 kinase, TR-FRET peptide phosphorylation; AID 619;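 active means inhibition of 50% or more in the single-concentration screen; inactive means inhibition below 50%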;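 further: 0% = DMSO max control and 100% = H-89 dihydrochloride min control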
Pyk2 oligo antag – blocks oligomerization of human Pyk2 in cells; Q14289; Q293 cells, Pyk2 FERM NanoBiT luminescence; hits give low values; z-score (the deposit names both 25 µM and 10 µM); 0.83% of 99,000 active; AID 1347419;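 active means Z-score of -3 or lower, scaled per plate to the spread of control and sample wells; inactive means z-score above -3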;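 further: negative z-score means lost luminescence so less FERM oligomerization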
Target sequence (Q14289 whole entry, looked up): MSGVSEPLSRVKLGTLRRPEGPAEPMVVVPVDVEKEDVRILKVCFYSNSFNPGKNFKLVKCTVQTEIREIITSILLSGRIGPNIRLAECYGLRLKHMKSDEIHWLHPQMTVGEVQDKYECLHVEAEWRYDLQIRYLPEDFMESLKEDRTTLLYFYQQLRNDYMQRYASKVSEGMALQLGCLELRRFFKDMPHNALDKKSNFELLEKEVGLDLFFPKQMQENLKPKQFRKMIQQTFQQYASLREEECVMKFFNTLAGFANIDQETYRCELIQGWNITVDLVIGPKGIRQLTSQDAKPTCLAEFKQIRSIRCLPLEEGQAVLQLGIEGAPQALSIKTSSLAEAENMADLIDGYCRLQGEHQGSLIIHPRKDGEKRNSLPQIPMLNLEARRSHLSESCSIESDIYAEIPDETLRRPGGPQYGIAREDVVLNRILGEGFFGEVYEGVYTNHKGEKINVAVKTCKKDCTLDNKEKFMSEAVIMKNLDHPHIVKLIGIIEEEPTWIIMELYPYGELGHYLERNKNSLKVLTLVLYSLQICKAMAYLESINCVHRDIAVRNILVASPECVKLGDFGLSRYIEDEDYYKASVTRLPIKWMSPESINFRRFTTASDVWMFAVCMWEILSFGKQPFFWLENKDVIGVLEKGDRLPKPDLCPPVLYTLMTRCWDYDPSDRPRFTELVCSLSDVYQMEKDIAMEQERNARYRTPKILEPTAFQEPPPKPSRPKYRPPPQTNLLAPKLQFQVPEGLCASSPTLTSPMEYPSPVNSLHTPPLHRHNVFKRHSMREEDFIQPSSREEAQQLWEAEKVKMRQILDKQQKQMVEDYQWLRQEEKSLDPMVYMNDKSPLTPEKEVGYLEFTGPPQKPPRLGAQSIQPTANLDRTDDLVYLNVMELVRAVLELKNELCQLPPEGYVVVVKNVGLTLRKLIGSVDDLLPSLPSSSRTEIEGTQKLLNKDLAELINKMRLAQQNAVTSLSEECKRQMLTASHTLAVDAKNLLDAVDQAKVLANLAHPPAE
sEH act – activators of human soluble epoxide hydrolase; P34913; purified human sEH enzymatic activity, activator screen; activation, % at 2 µM; 0.04% of 91,000 active; AID 717; in the data active means activation above about 37%
sEH inhibitor – blocks human soluble epoxide hydrolase activity | P34913 | recombinant human sEH enzymatic activity assay | 0.34% of 91,000 active | inhibition, % at 2 µM; in the data active means inhibition above about 80%
* hit, by the source's call; / = no result shown. Shown are actives, neighbours in structure and some others; about 1.6% of the full set was active somewhere.

SMILES	PLK1 PBD inh	PLK1 inh	Pyk2 oligo antag	sEH act	sEH inhibitor
Cc1oc2cc(O)cc(O)c2c(=O)c1-c1ccc2c(c1)OCCCO2	0	-16	-3.4*	-2	6
NNC(=O)c1cccc(COc2cccc(Br)c2)c1	16	-12	-0.47	-81	82*
CCOC(=O)c1[nH]c(C)c(C(=O)NCCCOC(C)C)c1C	/	/	0.63	/	/
CCCCNC(=O)C1CCCN1C(=O)Nc1ccccc1 (stereo unspecified)	-6	-9	1.6	-5	7
O=C(Nc1ccc(Cc2ccncc2)cc1)C1CCC(N2C(=O)C3C4C=CC(C5CC45)C3C2=O)CC1 (stereo unspecified)	-4	1	-4.2*	-87	86*
O=C(CSc1nnc(CNc2ccc(Cl)cc2)o1)Nc1nc2ccccc2s1	-8	56*	-0.38	5	-6
COc1ccc(-c2nc3ccncc3[nH]2)cc1OC	-15	-4	0.78	15	-17
CC1CCN(c2cc(N3CCC(C)CC3)c([N+](=O)[O-])cc2/C=C(\C#N)c2nn(-c3ccccc3)c(N)c2C#N)CC1	-13	55*	-0.95	2	0
N#C/C(=C/c1ccc(Sc2nc3ccccc3[nH]2)o1)c1cccc(F)c1	-30	0	-3.2*	7	-11
CCOc1ccc(C(=O)NN2C(=O)C3C4C=CC(O4)C3C2=O)cc1 (stereo unspecified)	-13	-7	0.81	13	-9
CCCc1nc2ccccc2c(C(=O)OCC(=O)Nc2cccc(S(=O)(=O)N3CCOCC3)c2)c1CC	-21	-8	-4.6*	/	/
COC(=O)CN(c1cccc(F)c1)S(C)(=O)=O	1	-11	0.32	-4	7
COc1ccc(CC(=O)Nc2cccc(-c3nnc(-c4ccc(C)cc4)o3)c2)cc1OC	/	/	-2.5	/	/
COc1ccccc1C1CN(c2ccc(F)cc2F)N=C1c1cccs1 (stereo unspecified)	-5	-20	-1.6	38*	-35
COc1cccc(N(CC(=O)Nc2ccc3c(c2)OCO3)S(=O)(=O)c2ccccc2)c1	-30	0	-3.1*	10	-8
O=[N+]([O-])c1ccc2nc(-c3ccc(Cl)cc3)n(OCc3ccccc3)c2c1	5	-7	-3.1*	-3	0
CCN(CC)C(=O)CSc1nc2ccccc2c(=O)[nH]1	-4	-6	-0.32	-2	4
CCOC(=O)c1c(NC(=O)CSc2nnnn2C)sc(C)c1-c1ccc(C)cc1	/	/	-4.2*	/	/
COc1cc(S(=O)(=O)N2CCN(C(=O)c3ccccc3F)CC2)c(OC)cc1NC(C)=O	12	-15	0.26	20	-17
CC(C)c1ccc(NC(=O)N2CCC(c3nc4ccccc4o3)CC2)cc1	13	-9	-0.54	-96	96*
COc1ccc(-c2nc3c(c(=O)[nH]c(=O)n3Cc3ccccc3)n2C)cc1	-7	-45	-0.91	2	0
COC(=O)c1cc2c(s1)-c1ccccc1OC2	3	-12	/	44*	-38
COCCn1nnnc1C(c1cccs1)N1CCN(c2nc3ccccc3s2)CC1 (stereo unspecified)	-15	-4	-3.4*	12	-10
O=S(=O)(c1cccc2c(S(=O)(=O)N3CCCC3)cccc12)N1CCCC1	-21	-12	-1.5	-2	-4
CC(OC(=O)c1cc(=O)[nH]c2ccccc12)c1ccccc1 (stereo unspecified)	-21	2	-4*	-12	11
SMILES	PLK1 PBD inh	PLK1 inh	Pyk2 oligo antag	sEH act	sEH inhibitor
CCOC(=O)C1=C(C)NC(=O)C(C(N)=O)C12CCCC2 (stereo unspecified)	18	-2	0.22	0	1
Cn1c(SCC(=O)NCc2ccco2)nnc1-c1c[nH]c2ccccc12	-15	65*	/	/	/
FC(F)(F)c1ccccc1Nc1nccs1	-7	-13	-0.88	/	/
CCOc1ccc(-n2c(SCC(=O)NCc3ccco3)nnc2-c2c[nH]c3ccccc23)cc1	-7	-16	/	-12	14
COc1ccccc1N(CC(=O)Nc1ccc2c(c1)OCO2)S(=O)(=O)c1ccccc1	-9	-12	-2.2	-5	4
COc1cc(-c2nc(-c3ccc4c(c3)-c3ccccc3S4(=O)=O)c(-c3ccccc3)[nH]2)cc(OC)c1OC	8	-12	-3*	15	-13
COc1ccc(CNC(=O)/C=C/c2cc3c(cc2Br)OCO3)cc1	-9	-7	-0.1	-86	86*
O=C(Nc1ccc2c(c1)nc1n2CCN(Cc2ccccc2)C1)NC1CCCCC1	8	-7	0.21	-91	91*
Fc1ccc(-c2nc3ccncc3[nH]2)cc1	-12	65*	-0.47	24	-21
CC(=O)Nc1ccc(S(=O)(=O)NCc2ccc3c(c2)cc(C)n3C)cc1	13	62*	/	/	/
Cc1nc(SCC(=O)Nc2ccc3c(c2)OCO3)c(C#N)c2c1CCCC2	-16	-11	-3.2*	/	/
O=C(Nc1ccncc1)C1CCCN(S(=O)(=O)c2cccc3cccnc23)C1 (stereo unspecified)	10	3	/	-4	4
CCOC(=O)c1cnc2c(C#N)c(C)nn2c1-c1ccccc1	10	64*	/	/	/
CC(C)CN(CC(C)C)C(=O)CC(=O)NC(=O)c1ccc(Cl)cc1	-34	-14	-0.46	-8	9
Cc1cc(=O)n(CC(C)O)c(O)c1C#N (stereo unspecified)	2	-8	-0.15	-5	7
Clc1ccc(CSc2nnc(-c3sccc3-n3cccc3)o2)cc1	0	-11	-3.2*	-10	9
CCN1C(=O)C(CC(=O)Nc2ccc(Br)cc2)N(CCCc2ccccc2)C1=S (stereo unspecified)	-16	-7	1.1	-5	5
COc1ccc(-c2nc3c(c(=O)[nH]c(=O)n3Cc3ccccc3)n2Cc2ccccc2)cc1	1	-9	-3.1*	0	-2
Cc1ccc(S(=O)(=O)C(C)C(=O)c2ccc3c(c2)OCCO3)cc1 (stereo unspecified)	1	-4	1.1	-9	12
CN1CCN(c2ccc(S(=O)(=O)N3CCCCC3)cn2)CC1	-19	-8	-3.9*	12	-10
Cn1nc(Oc2nc(N3CCOCC3)nc(N3CCOCC3)n2)ccc1=O	-10	-1	-0.01	7	-7
O=C(c1cc(C2CC2)nc2ccccc12)N1N=C(C(F)F)CC1(O)C(F)F (stereo unspecified)	-19	-9	-0.21	4	2
Cc1cc(C)nc(SCC(=O)Nc2ccc(N3CCOCC3)c(Cl)c2)n1	12	-13	0.82	-16	16
CC(C(=O)N1CCCc2ccccc21)N1C(=O)c2ccccc2C1=O (stereo unspecified)	5	-10	0.04	5	-2
CC1(C)Cc2c(sc(/N=C/N3CCCC3)c2C#N)C(C)(C)N1	-10	-6	-0.34	9	-9
O=C1c2ccccc2CC1(Cc1ccccc1)Cc1ccccc1	-8	-8	-0.34	4	-2
Cc1oc(-c2ccc3c(c2)OCCO3)cc1C(=O)O	/	/	0.75	/	/
